Measurements as given in the supplement of paper PMC6763611.

Tested on: Plasmodium falciparum NF54
Assay: growth inhibition relative to untreated control; higher = more inhibition
Conditions: 72 h
Procedure, shortened: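 Two media were used: minimal RPMI, and minimal RPMI carrying the chorismate end-products folate, pABA, pHBA, tyrosine, phenylalanine and tryptophan at 2.2 μM, 7.3 μM, 7.3 μM, 111 μM and 90 μM for the first five. In these media, P. falciparum NF54 ring stages (1% hematocrit, 1% parasitemia, 100 μL/well) were exposed in dark 96-well half-area plates to a single 5 μM or 1 μM test-compound dose for 72 h at 37 °C. Growth inhibition was then assessed with SYBR Green against untreated wells, subtracting background from uninfected erythrocytes.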

[1] = 1 µM, MM + chorismate end-products (CM screening medium)
[2] = 5 µM, MM + chorismate end-products (CM screening medium)

In the case of `CN1CCN(c2nccc3nc(-c4ccc(F)c(F)c4)[nH]c23)CC1`, the growth inhibition [1] is reported as 58.8%, the growth inhibition (1 µM, minimal medium (MM)) is reported as 66.9% and the growth inhibition [2] is reported as > 100%. It also gave a growth inhibition (5 µM, minimal medium (MM)) of 91.1%.

`CCc1ccc([C@@H]2C[C@H](C(F)(F)F)n3ncc(C(=O)NCc4ccc(OC)cc4)c3N2)cc1` showed a growth inhibition [1] of 31%, a growth inhibition (1 µM, minimal medium (MM)) of 6.61% and a growth inhibition [2] of 24.8%. For the same molecule, the growth inhibition (5 µM, minimal medium (MM)) was 3.56%.

Work on `O=C(Nc1ccc2c(c1)B(O)OC2)c1ccccc1C(F)(F)F` yielded a growth inhibition [1] of 69.1%, a growth inhibition (1 µM, minimal medium (MM)) of 67.8% and a growth inhibition [2] of 74.6%. It also gave a growth inhibition (5 µM, minimal medium (MM)) of 87%.

`CCS(=O)(=O)N(Cc1ccco1)Cc1cc2ccc(C)cc2nc1O` gave a growth inhibition [1] of 44%, a growth inhibition (1 µM, minimal medium (MM)) of 33.5% and a growth inhibition [2] of 87.4%. It also gave a growth inhibition (5 µM, minimal medium (MM)) of 94.5%.

In the case of `CC(=O)N1CCN(c2ccc(Oc3ccc(Cl)cc3O)cc2)CC1`, the growth inhibition [1] is reported as 48.6%, the growth inhibition (1 µM, minimal medium (MM)) is reported as 13.5% and the growth inhibition [2] is reported as < 0%. The growth inhibition (5 µM, minimal medium (MM)) was < 0%.

`COc1cccc(-n2nnnc2S(=O)(=O)Cc2ccccc2)c1` gave a growth inhibition [1] of 13.8%, a growth inhibition (1 µM, minimal medium (MM)) of 3.94% and a growth inhibition [2] of 65.6%. The growth inhibition (5 µM, minimal medium (MM)) was < 0%.

`N#Cc1nc(-c2ccccc2F)oc1NCCc1ccccc1` was tested, and the growth inhibition [1] was < 0%, the growth inhibition (1 µM, minimal medium (MM)) was < 0% and the growth inhibition [2] was < 0%. The growth inhibition (5 µM, minimal medium (MM)) was 15.2%.

`CN1CCN(CCCOc2ncc(Nc3ncc(-c4ccc(C(F)(F)F)c(F)c4)nc3C(N)=O)cn2)CC1` was tested, and the growth inhibition [1] was > 100%, the growth inhibition (1 µM, minimal medium (MM)) was > 100% and the growth inhibition [2] was > 100%. For the same molecule, the growth inhibition (5 µM, minimal medium (MM)) was 93.3%.

In the case of `CC(C(=O)Nc1ccc2oc(-c3ccncc3)nc2c1)c1ccccc1` (stereo not drawn), the growth inhibition [1] is reported as 14.6%, the growth inhibition (1 µM, minimal medium (MM)) is reported as < 0% and the growth inhibition [2] is reported as < 0%. The growth inhibition (5 µM, minimal medium (MM)) was < 0%.

Molecule `CC(c1cc(Cl)cc(Cl)c1)N(C)c1ncc2c(N)nc(N)nc2n1` (stereo not drawn) has a growth inhibition [1] of 54.9%, a growth inhibition (1 µM, minimal medium (MM)) of 91.6% and a growth inhibition [2] of 53%. For the same molecule, the growth inhibition (5 µM, minimal medium (MM)) was 77.7%.

`COc1cc(Br)cc2cc(C(=O)Nc3cccc(C(F)(F)F)c3)c(=O)oc12` was tested, and the growth inhibition [1] was 11.9%, the growth inhibition (1 µM, minimal medium (MM)) was 6.95% and the growth inhibition [2] was 21.7%. For the same molecule, the growth inhibition (5 µM, minimal medium (MM)) was < 0%.

`Cc1cc(Cl)c(S(=O)(=O)N2CCCC2)cc1OCC(=O)NC1CCCCC1` was tested, and the growth inhibition [1] was 71.3%, the growth inhibition (1 µM, minimal medium (MM)) was 100% and the growth inhibition [2] was 82.3%. It also gave a growth inhibition (5 µM, minimal medium (MM)) of 59.9%.
